Results published in PubChem BioAssay (NCATS).
Values joined by “and” are separate entries in the source; they are usually repeats but may differ in a detail not shown here. Equal entries are not always repeated. Results filed as inconclusive are left out. Entries that show only a call come without a potency. Active and inactive are the calls of the source. Unless noted, calls come from the whole dose curve; as a rule, active = well fitted curve in the direction sought with a large enough effect; inconclusive = small, poorly fitted or top-dose-only effect, or another doubt; inactive = no such curve, though single readings can be large; an effect the other way counts as inactive or inconclusive.

How the values were obtained:
[1] = Cellular Toxicity (caspase-3) BJ (AID 658); conditions: BJ fibroblasts, luminescence; Potency: caspase-3 activation; series mostly up to 91.7 µM
Method in brief: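 Plated BJ cells (1000/well) rested 5 hr, received compound for 16 hr at 37 °C, then Caspase-Glo 3/7 reagent for 1 hr at room temperature before luminescence reading.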

[2] = Cellular Toxicity (caspase-3) MRC-5 (AID 659); conditions: MRC-5 cells, luminescence; Potency: caspase-3 activation; series mostly up to 91.7 µM;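 note: cells exposed to compound for 16 h at 37 °C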
Method in brief: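 Apoptosis readout in MRC-5 cells: luciferase light generated after caspase 3/7 cleaves a peptide-aminoluciferin substrate, measured post 16 hr compound incubation at 37 °C.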

[3] = Cellular Toxicity (caspase-3) SK-N-SH (AID 661); conditions: SK-N-SH caspase-3 activation, qHTS; series mostly up to 91.7 µM
Method in brief: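 Cells were seeded and incubated 5 hr at 37 °C, dosed with compound over a concentration range for 16 hr, then given Caspase-Glo 3/7 reagent for 1 hr at room temperature before luminescence reading.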

[4] = Cellular Toxicity (caspase-3) H-4-II-E (AID 663); conditions: H-4-II-E rat hepatoma, scaled: DMSO 0%, 100 µM tamoxifen 100%; at 92.2 µM (top of the series);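 note: cells exposed to compound for 16 hr before readout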
Method in brief: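 Caspase 3/7 activation measured in H-4-II-E cells in complete culture medium after 16 hr treatment at 37 °C, using luciferase-coupled substrate readout; AC50 values come from Hill-equation fits of normalized concentration-response data.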

[5] = Cellular Toxicity (caspase-3) Hek293 (AID 664); conditions: HEK293 caspase-3 activation, DMSO = 0%, 100 µM tamoxifen = 100%; at 92.2 µM (top of the series);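 note: cells exposed to compound for 16 h at 37 °C before readout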
Method in brief: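 qHTS, HEK293 (human embryonic kidney), 16 h cpd exposure in complete medium. Caspase-3/7 activation = luminescence increase; normalized to DMSO/100 uM tamoxifen; Hill-fit AC50.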

[6] = Cellular Toxicity (caspase-3) N2a (AID 665); conditions: N2a cells, luminescence, normalized: DMSO 0%, 10 µM staurosporine 100%; series mostly up to 92.2 µM;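 note: compound exposure lasted 16 h at 37 °C before readout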
Method in brief: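 Caspase-3/7 activation, measured as increased luminescence from aminoluciferin release, is quantified in mouse N2a cells exposed to compounds for 16 h. Values are normalized to DMSO and 10 uM staurosporine, with AC50 derived by Hill modelling.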

[7] = Cellular Toxicity (caspase-3) NIH 3T3 (AID 666); conditions: NIH 3T3 caspase-3 activation, apoptosis/toxicity; series mostly up to 92.2 µM
Method in brief: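 Cells were plated at 1000 per well and incubated 5 hr at 37°C, then compound was added for 16 hr. Caspase-Glo 3/7 reagent followed for 20 min at room temperature before luminescence was read.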

[8] = Cellular Toxicity (caspase-3) Renal Proximal Tubule (AID 667); conditions: renal proximal tubule cells, primary cells freshly taken from rat; Potency: caspase-3 activation; series mostly up to 91.7 µM;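 note: cells exposed to compound for 16 hours at 37 °C before detection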
Method in brief: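 Luminescent caspase 3/7 signal from peptide-aminoluciferin cleavage measures apoptosis in freshly isolated rat kidney proximal tubule cells after 16 h compound exposure. Concentration-response data are normalized to DMSO and 10 uM staurosporine, and AC50 values come from Hill equation fits.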

[9] = biological target: Guanine nucleotide-binding protein G(i) subunit alpha-1 (Homo sapiens) (UniProt P63096); experiment: qHTS Assay for Inhibitors of RGS12 GoLoco Motif Activity (Green Fluorophore) (AID 879); conditions: Galphai1/FITC-RGS12 GoLoco peptide, fluorescence polarization; series mostly up to 57.1 µM;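 note: negative values mean loss of peptide binding seen as reduced polarization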
Chain of Guanine nucleotide-binding protein G(i) subunit alpha-1 (Homo sapiens) (P63096 whole entry, looked up): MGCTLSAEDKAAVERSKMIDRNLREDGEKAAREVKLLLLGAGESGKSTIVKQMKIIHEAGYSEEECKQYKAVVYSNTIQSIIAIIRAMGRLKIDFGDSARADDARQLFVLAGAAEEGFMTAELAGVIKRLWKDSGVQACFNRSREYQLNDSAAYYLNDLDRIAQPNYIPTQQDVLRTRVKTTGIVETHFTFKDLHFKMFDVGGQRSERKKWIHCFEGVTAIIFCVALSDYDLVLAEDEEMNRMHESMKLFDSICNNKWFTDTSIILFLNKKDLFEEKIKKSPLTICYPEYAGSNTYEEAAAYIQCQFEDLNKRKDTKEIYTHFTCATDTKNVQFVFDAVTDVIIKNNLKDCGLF
Method in brief: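 A drop in FITC polarization marked displacement of the FITC-tagged RGS12 GoLoco peptide (10 nM) from Gαi1 (50 nM). Compounds were incubated 10 min at room temperature in Tris pH 7.5 buffer containing 150 mM NaCl, 0.1 mM GDP and 0.05% NP40; unlabeled peptide titration served as control.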

[10] = biological target: Cytochrome P450 3A4 (Homo sapiens) (UniProt P08684); experiment: qHTS Assay for Inhibitors and Substrates of Cytochrome P450 3A4 (AID 884); conditions: recombinant CYP3A4, Luciferin-PPXE luminescence; series mostly up to 57.1 µM; note: nearly all actives have a fitted effect of over 50% in size
Chain of Cytochrome P450 3A4 (Homo sapiens) (P08684 whole entry, looked up): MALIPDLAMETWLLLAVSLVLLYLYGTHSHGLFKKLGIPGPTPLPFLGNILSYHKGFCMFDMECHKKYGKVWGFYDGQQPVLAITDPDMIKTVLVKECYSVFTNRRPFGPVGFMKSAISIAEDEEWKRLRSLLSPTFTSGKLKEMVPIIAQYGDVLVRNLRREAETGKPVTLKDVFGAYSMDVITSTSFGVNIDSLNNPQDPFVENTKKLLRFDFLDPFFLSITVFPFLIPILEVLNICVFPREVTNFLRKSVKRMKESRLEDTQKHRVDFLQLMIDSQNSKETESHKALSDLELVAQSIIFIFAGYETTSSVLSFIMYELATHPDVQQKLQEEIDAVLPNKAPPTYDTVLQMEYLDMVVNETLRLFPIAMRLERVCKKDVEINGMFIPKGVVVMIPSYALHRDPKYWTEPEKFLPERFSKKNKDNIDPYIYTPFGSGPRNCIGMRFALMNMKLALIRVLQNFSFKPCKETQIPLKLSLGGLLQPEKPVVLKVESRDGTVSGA
Method in brief: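 Luminescent readout of luciferin produced by CYP3A4 (20 nM) dealkylation of Luciferin-PPXE, 25 uM (its KM). NADPH-driven reaction ran 60 min at RT after 10 min compound preincubation; data scaled to 57 uM ketoconazole as 100% inhibition.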

[11] = Cell Viability - LYMP2-001 (AID 921); conditions: LYMP2-001 lymphoblastoid cell viability; series mostly up to 92.2 µM;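 note: cells exposed to compound for 24 h at 37 °C; nearly all actives have a fitted effect of over 70% in size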
Method in brief: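 CellTiter-Glo luminescence (intracellular ATP) after 24 hr compound exposure at 37 C, 2500 lymphoblastoid cells/well in complete medium. AC50 fitted with standard Hill equation; tetraoctylammonium bromide positive control.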

[12] = Confirmation and Secondary Assay for Modulators of Hemoglobin Beta Chain Splicing at IVS2 654 locus (AID 910); conditions: HeLa EGFP-654 splicing reporter, GFP fluorescence, 48 h; series mostly up to 46.1 µM;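 note: per-well total GFP intensity by laser scanning cytometry after 2-day treatment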
Method in brief: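 HeLa cells stably carrying EGFP interrupted by mutant beta-globin IVS2-654 intron (CMV-driven) were treated with compound for 2 days at 37C; corrected splicing was scored as total peak GFP intensity per well (488 nm excitation, 500-520 nm emission).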

[13] = Confirmation and Secondary Assay for Modulators of Hemoglobin Beta Chain Splicing at IVS2 705 locus (AID 930); conditions: HeLa EGFP-705 splicing reporter, GFP fluorescence, 48 h; series mostly up to 46.1 µM; note: potency is the fitted concentration of half-maximal effect;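 for activation: HeLa cells stably expressing the EGFP-705 splicing reporter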
Method in brief: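 HeLa cells stably carrying EGFP interrupted by mutant beta-globin IVS2-705 intron (CMV-driven) were seeded at 500 cells/well, treated next day with compound for 2 days at 37C; corrected splicing restores EGFP, read as total peak GFP intensity per well.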

[14] = biological target: Cytochrome P450 2C9 (Homo sapiens) (UniProt P11712); experiment: qHTS Assay for Inhibitors and Substrates of Cytochrome P450 2C9 (AID 883); conditions: recombinant CYP2C9, luciferin-H luminescence, 60 min; series mostly up to 25.6 µM; note: nearly all actives have a fitted effect of over 60% in size
Chain of Cytochrome P450 2C9 (Homo sapiens) (P11712 whole entry, looked up): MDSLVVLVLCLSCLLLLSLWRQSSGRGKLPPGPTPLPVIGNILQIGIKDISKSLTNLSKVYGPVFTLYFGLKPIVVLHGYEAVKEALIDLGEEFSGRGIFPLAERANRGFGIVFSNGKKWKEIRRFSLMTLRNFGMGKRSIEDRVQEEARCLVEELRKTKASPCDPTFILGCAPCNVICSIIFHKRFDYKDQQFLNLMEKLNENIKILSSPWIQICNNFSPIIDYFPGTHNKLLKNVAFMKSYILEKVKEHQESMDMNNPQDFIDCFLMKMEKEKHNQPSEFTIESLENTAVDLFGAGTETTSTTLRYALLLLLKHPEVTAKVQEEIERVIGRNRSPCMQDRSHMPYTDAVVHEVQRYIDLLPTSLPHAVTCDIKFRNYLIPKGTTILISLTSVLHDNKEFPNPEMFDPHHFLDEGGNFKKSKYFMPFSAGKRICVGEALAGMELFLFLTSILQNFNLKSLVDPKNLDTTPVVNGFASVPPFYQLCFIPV
Method in brief: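 CYP2C9 deoxyluciferin hydroxylation, 37C, 60 min with NADPH regeneration; 10nM enzyme, 100uM Luciferin-H (KM). Glo detection reagent stopped reaction; luminescence normalized to sulphaphenazole (57uM) full inhibition.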

[15] = qHTS Assay for Identification of Small Molecule Agonists for Hypoxia Response Element Signaling Pathway (AID 914; active = well fitted activation curve with a large enough effect in the signal ratio, with a control signal flat, not every such curve was filed as active; the % refers to the signal ratio); conditions: ME-180 HRE-bla reporter, beta-lactamase ratio, CoCl2, 17 h; active compounds read high
Method in brief: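 ME-180 cells carrying an HRE-driven beta-lactamase reporter were treated with compounds in a titration series plus an EC50 level of CoCl2 for 17 h at 37 degrees Celsius; CCF4 readout as the 460nm/530nm ratio gave AC50 values.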

[16] = biological target: Cytochrome P450 2D6 (Homo sapiens) (UniProt P10635); experiment: qHTS Assay for Inhibitors and Substrates of Cytochrome P450 2D6 (AID 891); conditions: recombinant CYP2D6, luciferin-ME EGE luminescence; series mostly up to 57.1 µM;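 note: luciferin methyl ether substrate demethylated by CYP2D6 with NADPH regeneration; nearly all actives have a fitted effect of over 60% in size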
Chain of Cytochrome P450 2D6 (Homo sapiens) (P10635 whole entry, looked up): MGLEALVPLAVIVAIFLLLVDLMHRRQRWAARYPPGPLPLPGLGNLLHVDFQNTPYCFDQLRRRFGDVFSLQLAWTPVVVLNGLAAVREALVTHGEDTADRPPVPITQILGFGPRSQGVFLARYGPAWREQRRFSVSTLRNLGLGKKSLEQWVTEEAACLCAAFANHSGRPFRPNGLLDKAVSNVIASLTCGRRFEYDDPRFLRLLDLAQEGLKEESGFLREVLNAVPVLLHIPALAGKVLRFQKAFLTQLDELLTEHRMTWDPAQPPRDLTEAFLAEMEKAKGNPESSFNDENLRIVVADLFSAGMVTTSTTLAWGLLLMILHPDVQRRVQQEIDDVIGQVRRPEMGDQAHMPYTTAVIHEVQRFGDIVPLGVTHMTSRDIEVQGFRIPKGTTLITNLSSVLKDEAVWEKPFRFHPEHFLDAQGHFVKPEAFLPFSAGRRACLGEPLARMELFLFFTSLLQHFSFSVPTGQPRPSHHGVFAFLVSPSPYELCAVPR
Method in brief: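 Luminescent read-out of luciferin formed by 5 nM human CYP2D6 demethylating 30 uM Luciferin-ME EGE (Km level) over 60 min at room temperature after NADPH regeneration addition. Data normalized to full inhibition by 1.43 uM quinidine.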

[17] = biological target: Cytochrome P450 2C19 (Homo sapiens) (UniProt P33261); experiment: qHTS Assay for Inhibitors and Substrates of Cytochrome P450 2C19 (AID 899); conditions: recombinant CYP2C19, luciferin-H EGE luminescence; series mostly up to 57.1 µM; note: potency is the fitted concentration of half-maximal effect; nearly all actives have a fitted effect of over 60% in size
Chain of Cytochrome P450 2C19 (Homo sapiens) (P33261 whole entry, looked up): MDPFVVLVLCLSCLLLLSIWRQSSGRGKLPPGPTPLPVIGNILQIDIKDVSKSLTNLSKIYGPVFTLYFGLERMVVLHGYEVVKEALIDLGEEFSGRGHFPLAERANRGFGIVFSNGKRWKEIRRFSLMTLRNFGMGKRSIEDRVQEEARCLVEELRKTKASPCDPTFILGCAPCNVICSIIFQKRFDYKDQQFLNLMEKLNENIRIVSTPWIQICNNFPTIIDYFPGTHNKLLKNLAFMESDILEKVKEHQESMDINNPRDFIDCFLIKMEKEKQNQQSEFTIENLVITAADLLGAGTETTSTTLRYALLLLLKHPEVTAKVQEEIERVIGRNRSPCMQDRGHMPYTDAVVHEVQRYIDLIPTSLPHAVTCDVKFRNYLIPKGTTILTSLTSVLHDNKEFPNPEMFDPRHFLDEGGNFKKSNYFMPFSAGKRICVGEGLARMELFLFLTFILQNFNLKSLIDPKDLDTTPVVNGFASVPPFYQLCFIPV
Method in brief: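 In 50mM KPO4, the reaction held 5nM enzyme and KM-level (10uM) Luciferin-H EGE; it ran 60 min at 37C after NADPH regeneration and a 10 min compound preincubation. Luminescence values were scaled to 57uM ketoconazole as complete inhibition.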

[18] = biological target: Cytochrome P450 3A4 (Homo sapiens) (UniProt P08684); experiment: qHTS Assay for Activators of Cytochrome P450 3A4 (AID 885); conditions: recombinant CYP3A4, Luciferin-PPXE luminescence, 60 min; series mostly up to 57.1 µM; note: nearly all actives have a fitted effect of over 65% in size
Method in brief: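 Using 20nM recombinant human CYP3A4 in potassium phosphate (200mM), substrate Luciferin-PPXE at 25uM, luminescent luciferin detection followed a 60-min RT NADPH reaction; data scaled to 57 uM ketoconazole.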

[19] = qHTS Assay for Identification of Small Molecule Antagonists for NFkB Signaling Pathway (AID 895; active = well fitted inhibition curve with a large enough effect in the signal ratio, with a control signal flat, not every such curve was filed as active; the % refers to the signal ratio); conditions: NFkB beta-lactamase reporter cells, FRET ratio 460/530, stimulated with 10 pM TNF alpha; series mostly up to 38.3 µM
Method in brief: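 NFkB-bla ME-180 cervical carcinoma cells with beta-lactamase reporter under NFkB response element; compounds added, then TNF alpha at 10 pM final (EC50), 5 h at 37 C. LiveBLAzer substrate 2 h, room temperature; emission 460/530 nm at 405 nm excitation.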

[20] = qHTS Assay for Identification of Small Molecule Agonists for Thrombopoietin (TPO) Signaling Pathway (AID 917); conditions: TPO signaling pathway reporter cells, agonist qHTS, stimulated with TPO at its EC50; series mostly up to 38.5 µM
Method in brief: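 Ba/F3 (mouse) + hTPO receptor + GpIIb-promoter luciferase; IL-3 withdrawn overnight; compound + 26 pM TPO (EC50), 24 hrs, 37 C, 5% CO2; Steadylite luminescence, 10 min RT.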

With `CC(=O)[C@H]1CC[C@H]2[C@@H]3CCC4=CC(=O)CC[C@]4(C)[C@H]3CC[C@]12C` the Potency [1] was “inactive”, the Potency [2] was “inactive” and the Potency [3] was “inactive”. For the same compound, the caspase-3 activation [4] was 12.7% (inactive) and 23% (inactive), the caspase-3 activation [5] was 154% (active) and the outcome [6] was “inactive”. The Potency [7] was “inactive”, the Potency [8] was “inactive” and the outcome [9] was “inactive”. For the same compound, the outcome [10] was “inactive” and the Potency [11] was “inactive”.

For `CC(=O)CC(c1ccccc1)c1c(O)c2ccccc2oc1=O` (stereo not given), the outcome [10] was “inactive”, the Potency [12] was “inactive” and the Potency [13] was “inactive”.

For `CCn1cc(C(=O)O)c(=O)c2cc(F)c(N3CCNCC3)nc21`, the outcome [14] was “inactive”, the outcome [10] was “inactive” and the Potency [12] was “inactive”. The Potency [13] was “inactive”.

For `COc1cnc(NS(=O)(=O)c2ccc(N)cc2)nc1`, the outcome [10] was “inactive”, the Potency [12] was “inactive” and the activation [15] was 5.32% (inactive). For the same compound, the Potency [13] was “inactive”.

In the case of `CNS(=O)(=O)Cc1ccc2[nH]cc(CCN(C)C)c2c1`, the outcome [10] is reported as “inactive”, the Potency [12] is reported as “inactive” and the Potency [13] is reported as “inactive”.

With `O=c1oc2c(O)c(O)cc3c(=O)oc4c(O)c(O)cc1c4c23` the outcome [10] was “inactive”, the Potency [16] was “inactive” and the Potency [17] was 31.6 µM (active). For the same compound, the Potency [12] was “inactive” and the Potency [13] was 10 µM (active).

In the case of `Cc1ncc([N+](=O)[O-])n1CCO`, the Potency [1] is reported as “inactive”, the Potency [2] is reported as “inactive” and the Potency [3] is reported as “inactive”. The caspase-3 activation [4] was 0.0502% (inactive), the caspase-3 activation [5] was -0.402% (inactive) and the outcome [6] was “inactive”. The Potency [7] was “inactive”, the Potency [8] was “inactive” and the outcome [10] was “inactive”. The Potency [12] was “inactive”, the Potency [11] was “inactive” and the Potency [13] was “inactive”.

In the case of `O=C(O)c1cccnc1`, the outcome [10] is reported as “inactive”, the Potency [12] is reported as “inactive” and the Potency [13] is reported as “inactive”.

For `CC1=NN(c2ccccc2)C(=O)C1`, the Potency [1] was “inactive”, the Potency [2] was “inactive” and the Potency [3] was “inactive”. The caspase-3 activation [4] was -1.22% (inactive), the caspase-3 activation [5] was 1.55% (inactive) and the outcome [6] was “inactive”. The Potency [7] was “inactive”, the Potency [8] was “inactive” and the outcome [18] was “inactive”. For the same compound, the Potency [12] was “inactive”, the Potency [11] was “inactive” and the Potency [13] was “inactive”.

With `N[C@@H](Cc1ccc(O)c(O)c1)C(=O)O` the outcome [9] was “inactive”, the Potency [19] was “inactive” and the outcome [20] was “inactive”.
